Experimental data: PMC7862700, “An all-to-all approach to the identification of sequence-specific readers for epigenetic DNA modifications on cytosine”

How the values were obtained:
Assay in all cases: DAPPL (digital affinity profiling via proximity ligation, sequencing); 10 mM Tris-HCl pH 7.5, 50 mM NaCl, 1 mM DTT, 4% glycerol, room temperature, 30 min; GST-TFs on glutathione beads, 16-mer random dsDNA library, 0.1% formaldehyde crosslink after washing; high values mean tight binding
Details in all cases: protein: recombinant; tags: N-terminal GST; dsDNA, one strand shown
ERF = molecular target: T1, ERF (Homo sapiens, UniProt P50548 1-548)
T1 sequence: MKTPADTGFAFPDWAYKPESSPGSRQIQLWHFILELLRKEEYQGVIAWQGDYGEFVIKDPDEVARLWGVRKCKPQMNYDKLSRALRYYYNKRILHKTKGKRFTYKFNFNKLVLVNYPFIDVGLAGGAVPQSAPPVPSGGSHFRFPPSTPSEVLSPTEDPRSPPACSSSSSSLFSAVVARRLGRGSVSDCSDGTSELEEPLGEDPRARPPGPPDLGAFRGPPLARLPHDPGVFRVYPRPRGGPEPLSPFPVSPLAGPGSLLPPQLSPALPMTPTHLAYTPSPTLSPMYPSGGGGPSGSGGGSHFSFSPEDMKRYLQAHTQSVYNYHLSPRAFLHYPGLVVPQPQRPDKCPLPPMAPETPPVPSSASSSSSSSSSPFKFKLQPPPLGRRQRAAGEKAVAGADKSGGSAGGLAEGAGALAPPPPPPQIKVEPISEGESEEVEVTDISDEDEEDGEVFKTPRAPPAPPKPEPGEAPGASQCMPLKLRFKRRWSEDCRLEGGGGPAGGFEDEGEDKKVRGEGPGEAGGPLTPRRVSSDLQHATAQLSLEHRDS
Outline: (§1)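 Binding signal is defined as a hexamer's read frequency for one factor over its frequency for the tag-only sample. To obtain reads, GST-fused human transcription factors were expressed in yeast, captured on glutathione beads, barcoded with DNA and pooled with that sample. Pools met 200 nmole of a 16-mer random double-stranded DNA library in Tris/NaCl/DTT/glycerol buffer for 30 min at room temperature before washing, 0.1% formaldehyde crosslinking, proximity ligation (BsaI/T4 ligase, 1 h, 37 °C), PCR and Illumina NextSeq500 sequencing.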

ETV3L = molecular target: T2, ETV3L (Homo sapiens, UniProt Q6ZN32 1-361)
T2 sequence: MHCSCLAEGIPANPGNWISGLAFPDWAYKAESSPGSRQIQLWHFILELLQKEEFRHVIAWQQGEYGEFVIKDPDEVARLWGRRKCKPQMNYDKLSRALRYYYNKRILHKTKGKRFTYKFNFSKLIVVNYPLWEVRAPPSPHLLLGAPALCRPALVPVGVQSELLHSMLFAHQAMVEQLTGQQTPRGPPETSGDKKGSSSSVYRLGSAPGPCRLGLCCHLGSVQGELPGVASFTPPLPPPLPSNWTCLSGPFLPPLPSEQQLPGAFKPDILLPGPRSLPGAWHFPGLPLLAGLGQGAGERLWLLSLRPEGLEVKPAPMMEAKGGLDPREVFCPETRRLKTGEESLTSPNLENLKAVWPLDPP
Outline: as §1

ETS2 = molecular target: T3, ETS2 (Homo sapiens, UniProt P15036 1-469)
T3 sequence: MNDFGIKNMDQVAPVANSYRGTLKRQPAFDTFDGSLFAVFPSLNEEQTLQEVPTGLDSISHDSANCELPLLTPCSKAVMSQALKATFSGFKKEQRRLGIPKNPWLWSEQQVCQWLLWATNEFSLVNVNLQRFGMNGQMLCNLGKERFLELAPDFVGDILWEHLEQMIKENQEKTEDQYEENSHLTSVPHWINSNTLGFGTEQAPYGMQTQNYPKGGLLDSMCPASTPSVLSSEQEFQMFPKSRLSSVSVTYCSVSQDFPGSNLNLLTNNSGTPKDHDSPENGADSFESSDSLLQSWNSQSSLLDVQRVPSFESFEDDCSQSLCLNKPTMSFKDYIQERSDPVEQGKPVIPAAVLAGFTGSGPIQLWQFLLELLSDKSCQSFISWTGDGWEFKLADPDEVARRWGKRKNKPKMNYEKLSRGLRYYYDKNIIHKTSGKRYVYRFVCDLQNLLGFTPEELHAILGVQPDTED
Outline: as §1

SPDEF = molecular target: T4, SPDEF (Homo sapiens, UniProt O95238 1-335)
T4 sequence: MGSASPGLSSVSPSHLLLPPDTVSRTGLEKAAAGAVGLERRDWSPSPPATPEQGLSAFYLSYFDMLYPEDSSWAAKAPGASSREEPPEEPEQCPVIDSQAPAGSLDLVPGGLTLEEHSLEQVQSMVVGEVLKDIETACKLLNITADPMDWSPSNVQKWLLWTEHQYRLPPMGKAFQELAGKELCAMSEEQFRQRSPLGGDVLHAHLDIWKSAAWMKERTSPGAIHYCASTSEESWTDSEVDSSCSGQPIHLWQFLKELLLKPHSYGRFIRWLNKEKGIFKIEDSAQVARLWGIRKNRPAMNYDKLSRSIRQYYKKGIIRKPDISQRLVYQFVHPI
Outline: as §1

ETV7 = molecular target: T5, ETV7 (Homo sapiens, UniProt Q9Y603 1-341)
T5 sequence: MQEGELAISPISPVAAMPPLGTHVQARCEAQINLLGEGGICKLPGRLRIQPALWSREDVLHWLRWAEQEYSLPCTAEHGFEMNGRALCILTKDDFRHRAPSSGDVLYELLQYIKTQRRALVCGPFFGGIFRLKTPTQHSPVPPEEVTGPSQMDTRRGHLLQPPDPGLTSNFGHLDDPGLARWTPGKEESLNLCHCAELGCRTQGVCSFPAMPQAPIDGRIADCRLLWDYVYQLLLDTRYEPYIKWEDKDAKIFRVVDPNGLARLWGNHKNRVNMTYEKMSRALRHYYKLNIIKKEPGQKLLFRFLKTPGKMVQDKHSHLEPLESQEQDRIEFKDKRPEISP
Outline: as §1

ELF5 = molecular target: T6, ELF5 (Homo sapiens, UniProt Q9UKW6-2 1-255)
T6 sequence: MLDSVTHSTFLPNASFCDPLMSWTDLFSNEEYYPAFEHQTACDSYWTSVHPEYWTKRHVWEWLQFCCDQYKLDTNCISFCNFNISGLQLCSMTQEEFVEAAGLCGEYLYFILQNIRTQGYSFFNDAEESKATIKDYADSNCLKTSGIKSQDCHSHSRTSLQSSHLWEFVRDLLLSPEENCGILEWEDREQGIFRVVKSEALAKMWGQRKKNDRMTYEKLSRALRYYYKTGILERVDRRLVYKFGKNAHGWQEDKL
Outline: as §1

ETV3 = molecular target: T7, ETV3 (Homo sapiens, UniProt P41162-2 1-143)
T7 sequence: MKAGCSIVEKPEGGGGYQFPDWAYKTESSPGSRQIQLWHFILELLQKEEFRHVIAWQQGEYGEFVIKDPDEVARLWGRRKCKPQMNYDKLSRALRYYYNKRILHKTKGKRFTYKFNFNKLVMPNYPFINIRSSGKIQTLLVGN
Outline: as §1

ETV6 = ETV6 (Homo sapiens, UniProt P41212 1-452)
ETV6, sequence (P41212 whole entry): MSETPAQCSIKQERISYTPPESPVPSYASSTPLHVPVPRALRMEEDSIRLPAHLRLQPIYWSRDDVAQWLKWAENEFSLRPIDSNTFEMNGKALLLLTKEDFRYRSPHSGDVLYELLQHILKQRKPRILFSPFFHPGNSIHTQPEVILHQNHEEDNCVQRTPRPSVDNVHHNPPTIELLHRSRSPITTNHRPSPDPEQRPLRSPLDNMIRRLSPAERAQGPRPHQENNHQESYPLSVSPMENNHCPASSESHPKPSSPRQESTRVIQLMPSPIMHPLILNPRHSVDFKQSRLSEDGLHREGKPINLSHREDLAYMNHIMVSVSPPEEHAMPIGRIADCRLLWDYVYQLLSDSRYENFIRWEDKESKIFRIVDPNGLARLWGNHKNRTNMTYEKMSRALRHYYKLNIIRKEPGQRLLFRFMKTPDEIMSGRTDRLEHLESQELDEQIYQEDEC
Outline: as §1

Sequence	binding signal (ERF)	binding signal (ETV3L)	binding signal (ETS2)	binding signal (SPDEF)	binding signal (ETV7)	binding signal (ELF5)	binding signal (ETV3)	binding signal (ETV6)
TCCGTT	1.53 fold enrichment (6-mer frequency, TF over GST control)	1.46 fold enrichment (6-mer frequency, TF over GST control)	1.54 fold enrichment (6-mer frequency, TF over GST control)	1.74 fold enrichment (6-mer frequency, TF over GST control)	1.41 fold enrichment (6-mer frequency, TF over GST control)	1.66 fold enrichment (6-mer frequency, TF over GST control)	1.58 fold enrichment (6-mer frequency, TF over GST control)	1.49 fold enrichment (6-mer frequency, TF over GST control)
AGTATC	1.12 fold enrichment (6-mer frequency, TF over GST control)	1.09 fold enrichment (6-mer frequency, TF over GST control)	1.18 fold enrichment (6-mer frequency, TF over GST control)	1.14 fold enrichment (6-mer frequency, TF over GST control)	1.13 fold enrichment (6-mer frequency, TF over GST control)	1.23 fold enrichment (6-mer frequency, TF over GST control)	1.13 fold enrichment (6-mer frequency, TF over GST control)	1.19 fold enrichment (6-mer frequency, TF over GST control)
GTTATG	1.05 fold enrichment (6-mer frequency, TF over GST control)	1.11 fold enrichment (6-mer frequency, TF over GST control)	1.1 fold enrichment (6-mer frequency, TF over GST control)	1.12 fold enrichment (6-mer frequency, TF over GST control)	1.12 fold enrichment (6-mer frequency, TF over GST control)	1.06 fold enrichment (6-mer frequency, TF over GST control)	1.14 fold enrichment (6-mer frequency, TF over GST control)	1.21 fold enrichment (6-mer frequency, TF over GST control)
CATTCG	1.21 fold enrichment (6-mer frequency, TF over GST control)	1.17 fold enrichment (6-mer frequency, TF over GST control)	1.17 fold enrichment (6-mer frequency, TF over GST control)	1.15 fold enrichment (6-mer frequency, TF over GST control)	1.18 fold enrichment (6-mer frequency, TF over GST control)	1.13 fold enrichment (6-mer frequency, TF over GST control)	1.27 fold enrichment (6-mer frequency, TF over GST control)	1.27 fold enrichment (6-mer frequency, TF over GST control)
CAATTG	1.29 fold enrichment (6-mer frequency, TF over GST control)	1.2 fold enrichment (6-mer frequency, TF over GST control)	1.26 fold enrichment (6-mer frequency, TF over GST control)	1.12 fold enrichment (6-mer frequency, TF over GST control)	1.32 fold enrichment (6-mer frequency, TF over GST control)	1.21 fold enrichment (6-mer frequency, TF over GST control)	1.2 fold enrichment (6-mer frequency, TF over GST control)	1.23 fold enrichment (6-mer frequency, TF over GST control)
CATGCT	1.2 fold enrichment (6-mer frequency, TF over GST control)	1.35 fold enrichment (6-mer frequency, TF over GST control)	1.25 fold enrichment (6-mer frequency, TF over GST control)	1.2 fold enrichment (6-mer frequency, TF over GST control)	1.2 fold enrichment (6-mer frequency, TF over GST control)	1.19 fold enrichment (6-mer frequency, TF over GST control)	1.19 fold enrichment (6-mer frequency, TF over GST control)	1.28 fold enrichment (6-mer frequency, TF over GST control)
CCGTAT	1.19 fold enrichment (6-mer frequency, TF over GST control)	1.17 fold enrichment (6-mer frequency, TF over GST control)	1.18 fold enrichment (6-mer frequency, TF over GST control)	1.41 fold enrichment (6-mer frequency, TF over GST control)	1.09 fold enrichment (6-mer frequency, TF over GST control)	1.31 fold enrichment (6-mer frequency, TF over GST control)	1.38 fold enrichment (6-mer frequency, TF over GST control)	1.24 fold enrichment (6-mer frequency, TF over GST control)
ATAGCA	1.24 fold enrichment (6-mer frequency, TF over GST control)	1.19 fold enrichment (6-mer frequency, TF over GST control)	1.22 fold enrichment (6-mer frequency, TF over GST control)	1.12 fold enrichment (6-mer frequency, TF over GST control)	1.06 fold enrichment (6-mer frequency, TF over GST control)	1.16 fold enrichment (6-mer frequency, TF over GST control)	1.19 fold enrichment (6-mer frequency, TF over GST control)	1.18 fold enrichment (6-mer frequency, TF over GST control)
TCTGAC	1.21 fold enrichment (6-mer frequency, TF over GST control)	1.04 fold enrichment (6-mer frequency, TF over GST control)	1.2 fold enrichment (6-mer frequency, TF over GST control)	1.14 fold enrichment (6-mer frequency, TF over GST control)	1.22 fold enrichment (6-mer frequency, TF over GST control)	1.2 fold enrichment (6-mer frequency, TF over GST control)	1.18 fold enrichment (6-mer frequency, TF over GST control)	1.27 fold enrichment (6-mer frequency, TF over GST control)
ATCTGA	1.2 fold enrichment (6-mer frequency, TF over GST control)	1.19 fold enrichment (6-mer frequency, TF over GST control)	1.17 fold enrichment (6-mer frequency, TF over GST control)	1.1 fold enrichment (6-mer frequency, TF over GST control)	1.04 fold enrichment (6-mer frequency, TF over GST control)	1.08 fold enrichment (6-mer frequency, TF over GST control)	1.06 fold enrichment (6-mer frequency, TF over GST control)	1.13 fold enrichment (6-mer frequency, TF over GST control)
GAAGTG	1.48 fold enrichment (6-mer frequency, TF over GST control)	1.53 fold enrichment (6-mer frequency, TF over GST control)	1.55 fold enrichment (6-mer frequency, TF over GST control)	1.47 fold enrichment (6-mer frequency, TF over GST control)	1.7 fold enrichment (6-mer frequency, TF over GST control)	1.79 fold enrichment (6-mer frequency, TF over GST control)	1.75 fold enrichment (6-mer frequency, TF over GST control)	1.93 fold enrichment (6-mer frequency, TF over GST control)
TCTGTA	1.16 fold enrichment (6-mer frequency, TF over GST control)	1.24 fold enrichment (6-mer frequency, TF over GST control)	1.27 fold enrichment (6-mer frequency, TF over GST control)	1.26 fold enrichment (6-mer frequency, TF over GST control)	1.03 fold enrichment (6-mer frequency, TF over GST control)	1.17 fold enrichment (6-mer frequency, TF over GST control)	1.25 fold enrichment (6-mer frequency, TF over GST control)	1.18 fold enrichment (6-mer frequency, TF over GST control)
CCCTCC	1.58 fold enrichment (6-mer frequency, TF over GST control)	1.31 fold enrichment (6-mer frequency, TF over GST control)	1.51 fold enrichment (6-mer frequency, TF over GST control)	1.36 fold enrichment (6-mer frequency, TF over GST control)	1.37 fold enrichment (6-mer frequency, TF over GST control)	1.34 fold enrichment (6-mer frequency, TF over GST control)	1.39 fold enrichment (6-mer frequency, TF over GST control)	1.4 fold enrichment (6-mer frequency, TF over GST control)
CGCCGA	1.34 fold enrichment (6-mer frequency, TF over GST control)	1.21 fold enrichment (6-mer frequency, TF over GST control)	1.22 fold enrichment (6-mer frequency, TF over GST control)	1.15 fold enrichment (6-mer frequency, TF over GST control)	1.05 fold enrichment (6-mer frequency, TF over GST control)	1.1 fold enrichment (6-mer frequency, TF over GST control)	1.16 fold enrichment (6-mer frequency, TF over GST control)	1.16 fold enrichment (6-mer frequency, TF over GST control)
AAAGGG	1.09 fold enrichment (6-mer frequency, TF over GST control)	1.09 fold enrichment (6-mer frequency, TF over GST control)	1.13 fold enrichment (6-mer frequency, TF over GST control)	1.04 fold enrichment (6-mer frequency, TF over GST control)	1.09 fold enrichment (6-mer frequency, TF over GST control)	1.19 fold enrichment (6-mer frequency, TF over GST control)	1.18 fold enrichment (6-mer frequency, TF over GST control)	1.1 fold enrichment (6-mer frequency, TF over GST control)
